Reference: PubChem BioAssay AID1012 (Sanford-Burnham Center for Chemical Genomics, 2008)
Screen size: about 200,000 compounds; about 520 (0.26%) were called active.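 How the source made its calls: active means tissue-nonspecific alkaline phosphatase inhibition above about 50% at 20 µM in the single-dose screen (limit read from the data); inactive means the rest.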 For the sample, actives were picked, then their nearest neighbours and some compounds at random.

Each compound was assayed against Alkaline phosphatase, tissue-nonspecific isozyme (Homo sapiens) (UniProt P05186) (assay: blockers of alkaline phosphatase TNAP activity – biochemical, luminescent, no phosphate acceptor, uHTS, primary screen (AID 1012;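 further: 0% = DMSO negative control and 100% = EDTA positive control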)). Conditions: purified TNAP, CDP-star luminescence, 30 min; at 20 µM; active compounds read high.
Alkaline phosphatase, tissue-nonspecific isozyme (Homo sapiens), sequence (P05186 whole entry, looked up): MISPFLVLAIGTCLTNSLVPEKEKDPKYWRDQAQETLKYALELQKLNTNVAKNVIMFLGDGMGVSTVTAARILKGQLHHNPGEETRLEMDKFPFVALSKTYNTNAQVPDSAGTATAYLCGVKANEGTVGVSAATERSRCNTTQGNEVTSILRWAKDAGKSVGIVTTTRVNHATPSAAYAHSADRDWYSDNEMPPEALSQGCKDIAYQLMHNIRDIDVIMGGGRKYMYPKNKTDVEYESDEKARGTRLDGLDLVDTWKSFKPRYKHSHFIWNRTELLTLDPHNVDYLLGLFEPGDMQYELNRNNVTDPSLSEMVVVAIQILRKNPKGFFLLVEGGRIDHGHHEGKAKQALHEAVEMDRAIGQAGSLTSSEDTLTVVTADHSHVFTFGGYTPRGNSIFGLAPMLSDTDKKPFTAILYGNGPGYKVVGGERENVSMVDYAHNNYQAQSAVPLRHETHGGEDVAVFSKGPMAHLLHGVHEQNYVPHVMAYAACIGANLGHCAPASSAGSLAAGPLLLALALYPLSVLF
In the case of Cc1cc(OCC(=O)NC2CCN(C)CC2)ccc1[N+](=O)[O-], the inhibition is reported as -25.3% (inactive).
O=S(=O)(NCCc1ccncc1)c1ccccc1 was tested, and the inhibition was -12% (inactive).
In the case of O=C(CSc1nnc(C2CC2)n1Cc1ccccc1)Nc1cccnc1Cl, the inhibition is reported as -1.5% (inactive).
N=c1c2c3c(sc2ncn1N)CCCC3 was tested, and the inhibition was -4.9% (inactive).
With CCOc1cc(/C=C(/C#N)c2ccc(Cl)cc2)cc(Cl)c1OCC(=O)O the inhibition was -8.1% (inactive).
For CN(C)CCCN1C(=O)CSC1c1ccc([N+](=O)[O-])cc1 (stereo unspecified), the inhibition was -4.5% (inactive).
In the case of O=C(O)C1C2C=CC(O2)C1C(=O)NCCc1cccc(Cl)c1 (stereo unspecified), the inhibition is reported as -9.5% (inactive).
CCCCOc1ccc(N(CC(=O)NC(C)C)C(=O)CCC(=O)Nc2ccccn2)cc1 was tested, and the inhibition was -3.6% (inactive).
Cc1cc(C)n2nc(SCC(=O)NC(=O)NCc3ccco3)nc2n1 was tested, and the inhibition was -9.4% (inactive).
In the case of Clc1ccc(-c2ncc3ccccn23)c(Cl)c1, the inhibition is reported as -7.2% (inactive).
For COc1cccc(N(C(=O)C2COc3ccccc3O2)C(C(=O)NC2CCCCC2)c2ccc(O)cc2)c1 (stereo unspecified), the inhibition was 0.9% (inactive).
With COc1ccc(OC)c(S(=O)(=O)Nc2cccc(-c3ccc4nncn4n3)c2)c1 the inhibition was -5.3% (inactive).
In the case of NS(=O)(=O)c1ccc(CNC(=O)c2ccc(Cl)cc2[N+](=O)[O-])cc1, the inhibition is reported as -22.8% (inactive).
CC1Cc2ccccc2N1C(=O)CSc1nnc(-c2ccc(S(=O)(=O)N3CCCC3)cc2)n1C (stereo unspecified) was tested, and the inhibition was -5.8% (inactive).
With Cc1cs/c(=N\N=C\c2ccc(O)cc2)n1Cc1ccco1 the inhibition was -18.1% (inactive).
In the case of CCOC(=O)C1=C(C)Nc2nc3ccccc3n2C1c1cccs1 (stereo unspecified), the inhibition is reported as 57.2% (active).
COc1ccc(S(=O)(=O)NCC2CCCN(C(=O)c3occc3C)C2)cc1 (stereo unspecified) was tested, and the inhibition was -4.9% (inactive).
CCCC(=O)Nc1nnc(-c2ccccc2)o1 was tested, and the inhibition was -7.1% (inactive).
For Cc1ccc(S(=O)(=O)N2CCC(C(=O)N[C@@H](C)C(=O)NCc3ccco3)CC2)cc1, the inhibition was -10% (inactive).
In the case of Cc1[nH][nH]c(=O)c1C(c1ccc(-c2ccc(Cl)cc2)o1)c1c(C)[nH][nH]c1=O, the inhibition is reported as -57.7% (inactive).
With COc1ccccc1Cn1c(C)nnc1-c1cnn(C)c1N the inhibition was -14% (inactive).
For COc1ccc(Cl)cc1NC(=O)[C@@H]1CCCN1C(=O)c1cccs1, the inhibition was -0.4% (inactive).
In the case of CCOC(=O)C1=C(C)NC(=S)NC1c1cccs1 (stereo unspecified), the inhibition is reported as -12.7% (inactive).
With O=C(NNC(=S)NC1CCCCC1)c1ccccc1Cl the inhibition was -122% (inactive).
CC(C)(C)C(=O)N1CCC[C@@]1(CO)C(=O)O was tested, and the inhibition was -10.8% (inactive).
With CC(=O)NC(=S)NNC(=O)c1ccc(Br)cc1 the inhibition was -155% (inactive).
In the case of O=C(CSc1nnc(-c2ccncc2)n1-c1ccc(Cl)cc1)Nc1ccc(C(=O)O)cc1, the inhibition is reported as 0.2% (inactive).
For CC(C)NC(=O)NCCCCCCS(C)=O (stereo unspecified), the inhibition was -6.1% (inactive).
In the case of Cc1ccccc1NC(=O)c1nn(-c2ccc(F)c(F)c2)ccc1=O, the inhibition is reported as -8.3% (inactive).
For N/C(=N\OC(=O)c1ccc2c(c1)OCO2)c1ccc(Br)cc1, the inhibition was -7% (inactive).
In the case of CN(C)C(CNC(=O)c1ccc(S(=O)(=O)NCc2ccco2)cc1)c1ccccc1 (stereo unspecified), the inhibition is reported as 7.7% (inactive).
Cc1ccc(NC(=O)C2CCCN(S(=O)(=O)c3c(C)noc3C)C2)c(C)c1 (stereo unspecified) was tested, and the inhibition was -3.2% (inactive).
C/C(CC(=O)N1CCN(C=O)CC1)=N\NC(=O)c1ccc(Br)cc1 was tested, and the inhibition was 0.3% (inactive).
COCC(=O)Nc1cc(C(=O)OC)cc(C(=O)OC)c1 was tested, and the inhibition was -4.5% (inactive).
In the case of CC(C)Cc1nn2c(=O)cc(O)nc2s1, the inhibition is reported as -13.8% (inactive).
For O=C(Nc1nnc(Cc2ccccc2)s1)c1cnccn1, the inhibition was -2.7% (inactive).
In the case of Clc1ccc(-c2cc(C3CCNCC3)[nH]n2)c(Cl)c1, the inhibition is reported as 80.1% (active).
For Cc1cc(=O)oc(C)c1C(=O)NCCN(C)Cc1ccccc1, the inhibition was -6.1% (inactive).
In the case of CCc1nnc(NC(=O)c2nc3nccc(C)n3n2)s1, the inhibition is reported as -1.7% (inactive).
In the case of S=c1[nH]nc(-c2cccs2)n1/N=C/c1cccs1, the inhibition is reported as 36.2% (inactive).
With CCC(=O)Nc1cc(C(F)(F)F)ccc1N1CCCC1 the inhibition was -1.6% (inactive).
In the case of O=C(Cn1c2[n+](c3ccc(C(F)(F)F)cc31)CCCCC2)Nc1c(F)cccc1F, the inhibition is reported as -6.3% (inactive).
In the case of CC(=O)NCC(=O)N1CCCC(C(=O)c2ccc3c4c(cccc24)CC3)C1 (stereo unspecified), the inhibition is reported as -8.9% (inactive).
CC(Oc1ccccc1)C(=O)Nc1oc(-c2ccco2)c(-c2ccco2)c1C#N (stereo unspecified) was tested, and the inhibition was -18.5% (inactive).
For COc1ccc(N2C(=O)CC(Sc3n[nH]c(-c4ccc(C)cc4)n3)C2=O)cc1 (stereo unspecified), the inhibition was 43.8% (inactive).
With CCOc1ccc(C(=O)NC2CCN(CC(=O)NCc3cccs3)CC2)cc1 the inhibition was -4.7% (inactive).
In the case of COC(=O)/C(=C1\Oc2ccc(C(C)(C)C)cc2S1)C(F)(F)F, the inhibition is reported as 0.6% (inactive).
Cc1ccc(CN2CCN(Cc3cn(C)nc3-c3ccccc3)CC2CCO)o1 (stereo unspecified) was tested, and the inhibition was -8.9% (inactive).
In the case of O=C(CN1CCSCC1)N/N=C/c1ccc(Cl)cc1, the inhibition is reported as -4.4% (inactive).
For CCCCN(C)c1ccc([N+](=O)[O-])cc1, the inhibition was 13.3% (inactive).
For COc1ccc(-n2c(SC)nc(O)cc2=O)cc1, the inhibition was -11.9% (inactive).
In the case of N#C/C=C(/c1ccc(F)cc1)N1CCOCC1, the inhibition is reported as -8.3% (inactive).
For Cc1c(CCO)sc[n+]1CC(=O)OC12CC3CC(CC(C3)C1)C2, the inhibition was 55.5% (active).
For COc1ccc(NC(=O)COC(=O)c2ccncc2)c(OC)c1, the inhibition was -9.8% (inactive).
CCN(CCn1cccn1)Cc1cn[nH]c1-c1ccc(OC)cc1F was tested, and the inhibition was 58.9% (active).
CCOc1ccc2nc(C(=O)N3CCCC(C)C3)sc2c1 (stereo unspecified) was tested, and the inhibition was 1.7% (inactive).
In the case of CCCC(c1nnnn1C(C)(C)C)N1CCN(Cc2ccccc2)CC1 (stereo unspecified), the inhibition is reported as -1.2% (inactive).
With Cc1ccc(NC(=O)COC(=O)CCc2nc3ccccc3n2-c2ccccc2)c(C)c1 the inhibition was -12.9% (inactive).
With O=C(c1ccc(OC2CCN(Cc3ccccn3)CC2)cc1)N1CCCCCC1 the inhibition was -6% (inactive).
With COc1ccc(-c2[nH]ncc2CN(C)Cc2cc(C)[nH]n2)c(F)c1 the inhibition was 46.2% (inactive).
In the case of COc1ccc(C(=O)Nc2cccc(S(C)(=O)=O)c2)cc1, the inhibition is reported as -11% (inactive).
For CC(C)c1ccc(Nc2nnc(SCC(=O)c3nnc(-c4ccccc4)o3)s2)cc1, the inhibition was -1.3% (inactive).
In the case of CCc1[nH]nc(C(=O)N2CCCC(CNS(=O)(=O)c3cccs3)C2)c1C (stereo unspecified), the inhibition is reported as 61.5% (active).
CC1CCC(NC(=O)C2c3ccccc3C(=O)N2Cc2ccc3c(c2)OCO3)CC1 (stereo unspecified) was tested, and the inhibition was -16.3% (inactive).
In the case of Cn1cnnc1Sc1ccc(S(C)(=O)=O)cc1[N+](=O)[O-], the inhibition is reported as -1.9% (inactive).
With CC1=CC2=NC(=O)CC(C)(C(=O)N(CC(=O)NC(C)(C)C)Cc3ccccc3)N2C=C1 (stereo unspecified) the inhibition was -13% (inactive).
